Screens from PubChem.
Many of the other results were omitted from the sample, so hits are more common in it than they were.
Marburg entry inh: Marburg virus entry inhibition; AID 540276; Marburg virus pseudotyped entry inhibition, cell reporter; actives 1.8% (n = 300,000); Potency, µM (highest dose often 37.8 µM), for inactives: top-dose activity change, negative = inhibition, actives largely listed as inhibitors; calls by dose curve; tested in HEK293 cells; further: potency means the concentration at half of the fitted maximal effect; on the % scale 0 is the no-effect control and ±100 the full control effect
Cycloheximide cs: counter-screen for Shiga toxin inhibitors: cycloheximide protein synthesis inhibition; cell reporter, cycloheximide protein synthesis inhibition counterscreen; max response, %; actives 12% (n = 300,000); in the data active means max response mostly above about 13%, no sharp cut-off; inactive means mostly below about 14%; further: read at 38.3 µM for the half of the compounds with a filed dose; 0% is about no effect
Shiga toxin inh: Shiga toxin inhibition. AID 2315. Vero cells, Shiga toxin protein synthesis inhibition reporter. inhibition, % at 38.7 µM. actives 9.2% (n = 290,000); in the data active means inhibition mostly above about 28%, no sharp cut-off; inactive means mostly below about 43%; further: 0% is about no effect
LASV entry inh: inhibitors of Lassa virus binding or cell entry; Lassa virus pseudotype entry inhibition, cell reporter; actives 1.2% (n = 300,000); Potency, µM (top dose mostly 37.9 µM), for inactives: top-dose activity change, negative = inhibition, usual class: inhibitors; calls by dose curve; tested in HEK293 cells; further: potency means the concentration at half of the fitted maximal effect; on the % scale 0 is the no-effect control and ±100 the full control effect; nearly all actives have a fitted effect of over 50% in size
AMA1-RON2 inh: disrupts binding of P. falciparum AMA1 to RON2; Potency, µM (series often up to 58.2 µM), for inactives: at the top dose activity change, negative = inhibition, usual class: inhibitors; actives 0.2% (n = 360,000); AlphaScreen AMA1-biotinylated RON2 peptide binding; active means well fitted inhibition curve with a large enough effect; inconclusive means small, poorly fitted or top-dose-only effect; inactive means no such curve, though single readings can be large or run the other way;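 further: potency means the concentration at half of the fitted maximal effect; 0% = vehicle wells and -100% = peptide control; nearly all actives have a fitted effect of over 45% in size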
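AMA1 (3D7) with his tag at 25 nM final met compounds first, then biotinylated RON2 peptide at 25 nM; detection used donor plus acceptor beads, 10 µg/mL apiece, read by AlphaScreen after 30 min at room temperature.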
Starred values were filed as active, the others as inactive; ? = inconclusive; · = no result given; + = active, no number; [ ] = remark or other dose.

SMILES | Marburg entry inh | Cycloheximide cs | Shiga toxin inh | LASV entry inh | AMA1-RON2 inh
O=C(NCc1cccnc1)c1cc(C2CCCCN2S(=O)(=O)c2cccc3cccnc23)on1 (centres undefined) | · | · | · | · | -1%
Cc1[nH]c2ccccc2c1/C=C/c1nc2ccccc2c(=O)n1CCO | ? | 25* | 49* | 11µM* | -11%
CC1CCCCC1NC(=O)CCn1ccc2cc(S(=O)(=O)N3CCCC3)ccc21 (centres undefined) | ? | 1 | 12 | 2%[46.1 µM] | 4%
O=C(CCc1ccc(S(=O)(=O)N2CCOCC2)cc1)Nc1nc(COc2ccccc2)cs1 | 21µM* | 1 | -17 | -20% | -6%
O=C(COC(=O)Cc1ccc(Br)cc1)NC1CCCC1 | 2%[46.1 µM] | · | · | 3%[46.1 µM] | 6%
COc1ccc(OCC(=O)N2CCC(Cc3ccccc3)CC2)cc1 | 29%[46.1 µM] | -2 | 19 | ? | -4%
Cc1cccc2c1OCC/C2=N\NC(=O)COc1ccccc1 | ? | 60* | 133* | -3% | 4%
C/C(=N\NC(=O)c1cc2ccccc2cc1O)c1cccs1 | ? | 37* | 80* | ? | 76%
NC(c1csc(NC(=O)Nc2ccc(OC(F)(F)F)cc2)n1)C1CCCCC1 (centres undefined) | · | · | · | · | 107%
O=C(NCCN1CCOCC1)C1CC(=O)N(c2ccc(Cl)cc2)C1 (centres undefined) | 9%[46.1 µM] | -6 | 18 | -10%[46.1 µM] | -4%
COc1ccc(CCNC(=O)c2cc(C(=O)c3cc(C)ccc3O)cn(CCc3ccc(OC)cc3)c2=O)cc1 | ? | 0 | 13 | 2.8µM* | -9%
CCSc1ccccc1C(=O)NCc1ccco1 | -3% | -7 | -11 | 4% | -7%
COc1ccc(NC(=O)C(=O)NCC2CCCN2S(=O)(=O)c2cccs2)cc1 (centres undefined) | ? | · | · | ? | 7%
Nc1nc(NC(=O)c2ccccc2Cl)nn1-c1ccccc1 | 24%[46.1 µM] | 13 | 19 | 9%[46.1 µM] | 0%
Cc1cc(C(=O)Nc2cnc3ccccc3c2)ccc1[N+](=O)[O-] | ? | 53* | 131* | ? | 0%
Nc1ccc2c(c1Cl)C(=O)c1ccc(N)c(Cl)c1C2=O | · | 34* | 70* | · | -5%
Cc1csc(NC(=O)c2ccoc2C)n1 | ? | 49* | 64* | ? | 0%
Cc1cn([C@H]2C[C@H](O)[C@@H](/C=C/C(=O)NCCC(C)C)O2)c(=O)[nH]c1=O | · | · | · | · | 15%
Cc1nc(C(=O)NC2CCOCC2)sc1C1(C)CC(c2ccccc2)=NO1 (centres undefined) | · | 11* | 22 | · | -1%
CC(C)(C)C(=O)Cn1ncc(N2CCCC2)c(Br)c1=O | ? | 36* | 138* | 0% | 6%
COc1cc(OC)cc(-c2c(C#Cc3ccsc3)c3cc(-c4ccc5c(c4)OCCO5)ccc3n2C)c1 | · | · | · | · | 15%
Cc1c(C(=O)NCc2cccnc2)oc2ccccc12 | -10% | 19 | -3 | 0% | -9%
Cc1cc2c(n1-c1ccc(C(=O)NCC(C)c3ccccc3)cc1)CCCC2 (centres undefined) | · | · | · | -26%[46.1 µM] | ·
O=C(NCc1cc(Cl)cc(Cl)c1)c1ccc2nc([C@H]3C[C@H](O)[C@@H](CO)O3)[nH]c2c1 | · | · | · | · | -2%
O=C(CNC(=O)c1ccco1)N/N=C/c1c[nH]c2ccccc12 | · | 6 | -4 | · | 9%
SMILES | Marburg entry inh | Cycloheximide cs | Shiga toxin inh | LASV entry inh | AMA1-RON2 inh
O=C(Cn1cnc2ccccc2c1=O)NCc1ccc2c(c1)OCO2 | 4% | -4 | -16 | 2% | -5%
OCCCCCN=c1cc(-c2ccccc2)oc2ccc(Cl)cc12 | ? | 45* | 85* | ? | 7%
COc1ccc2c(c1OC)C(=O)OC2Nc1ccccc1S(=O)(=O)C(F)F (centres undefined) | -5% | -3 | 5 | -10% | -12%
O=C1c2ccccc2-c2onc3c(Oc4ccccc4)cc(O)c1c23 | -5% | 22* | 27 | · | ·
Cc1ccc(CNC(=O)CCCc2c[nH]c3ccccc23)cc1 | 11%[46.1 µM] | 11 | 7 | -25%[46.1 µM] | -15%
CCOc1cc2sc(N3CCC(C(=O)Nc4ccc(C(C)C)cc4)CC3)nc2cc1Br | ? | 56* | 120* | · | ·
Cc1nn(-c2ccccc2)c2c1cc1c(=O)[nH]c(=O)nc-1n2-c1cccc(Cl)c1 | 7%[46.1 µM] | · | · | 4%[46.1 µM] | ·
Cc1ccc(S(=O)(=O)N(C)C[C@@H]2Oc3ncc(C#CCC(C)C)cc3C(=O)N([C@H](C)CO)C[C@H]2C)cc1 | · | · | · | · | -10%
Clc1ccccc1-c1nnc(-c2ccccc2Cl)o1 | 18% | 32* | 68* | -20% | 63%
O=[N+]([O-])c1ccc(O)c(NC(=S)Nc2ccccc2)c1 | 16% | 37* | 45 | 2% | -1%
Cc1cc(Cl)ccc1OCC(=O)Nc1nc(-c2cccnc2)cs1 | · | 1 | 12 | · | -4%
COc1ccc2c(c1OC)C(=O)OC2Nc1nc2ccccc2s1 (centres undefined) | -1% | 8 | 12 | 14% | 10%
